{"source": "PubChem BioAssay (Tox21)", "note": "Results filed as inconclusive are left out. A number with no mark means an inactive call. Calls come from the whole dose curve; as a rule, active = well fitted cell-killing curve with a large enough effect in the repeat runs; inconclusive = weak or mixed curves, or effect the other way; inactive = flat fitted curve, though single readings scatter. % is set by controls: 0 for no effect and ±100 for the full control effect."}
{"test": "qHTS RealTime-Glo MT Cell Viability Assay in HepG2 cells - 0 hour (AID 1224889); note: nearly all actives have a fitted effect of over 50% in size", "settings": "RealTime-Glo luminescence; series mostly up to 76.8 µM; activity change, negative = cytotoxicity: at the top concentration", "in_short": "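HepG2 cells were seeded at 600 cells/well together with NanoLuc luciferase and a cell-permeant prosubstrate, preincubated 5 h at 37 C/5% CO2, then pin-dosed with compounds in DMSO. Nonlytic luminescence from viable cells was read at each time point.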"}
{"smiles": "C=CCOc1c(Br)cc(Br)cc1Br", "activity change, negative = cytotoxicity": "0.937%"}
{"smiles": "O=C1OC(=O)c2ccccc21", "activity change, negative = cytotoxicity": "-17.1%"}
{"smiles": "CC(C)CCCC(C)CC=O", "note": "(stereo not drawn)", "activity change, negative = cytotoxicity": "4.77%"}
{"smiles": "OC[C@@H](O)[C@H](O)[C@@H](O)[C@@H](O)CO", "activity change, negative = cytotoxicity": "4.56%"}
{"smiles": "O=C(CN1CCN(Cc2ccc3c(c2)OCO3)CC1)N1c2ccccc2Sc2ccccc21", "activity change, negative = cytotoxicity": "3.22% [at 35.3 µM]"}
{"smiles": "C=CCOC(=O)c1ccc(C(=O)OCC=C)c(C(=O)OCC=C)c1", "activity change, negative = cytotoxicity": "-27.8%"}
{"smiles": "CCOC(=O)C(=O)c1csc(NC=O)n1", "activity change, negative = cytotoxicity": "3.9% [at 35.3 µM]"}
{"smiles": "Nc1ccc(C(=O)OCC(O)CO)cc1", "note": "(stereo not drawn)", "activity change, negative = cytotoxicity": "-0.5% [at 35.3 µM]"}
{"smiles": "CC(CC(=O)O)CC(C)(C)C", "note": "(stereo not drawn)", "activity change, negative = cytotoxicity": "-1.76%"}
{"smiles": "CC(C)C(=O)c1ccccc1", "activity change, negative = cytotoxicity": "-0.128%"}
{"smiles": "CC(C)C(=O)Nc1cccc(C(F)(F)F)c1", "activity change, negative = cytotoxicity": "-3.89% [at 35.3 µM]"}
{"smiles": "NC(=O)NNC(N)=O", "activity change, negative = cytotoxicity": "-0.753%"}
{"smiles": "O=C(O)c1c(Cl)ccc(Cl)c1Cl", "activity change, negative = cytotoxicity": "2.5%"}
{"smiles": "CCCCCC(=O)OCC", "activity change, negative = cytotoxicity": "-6.71%"}
{"smiles": "CCC1COC(=O)O1", "note": "(stereo not drawn)", "activity change, negative = cytotoxicity": "0.719%"}
{"smiles": "Cc1ccc(C(=O)C(=O)O)cc1C", "activity change, negative = cytotoxicity": "-1.43% [at 35.3 µM]"}
{"smiles": "CC(=O)/C=C/c1ccco1", "activity change, negative = cytotoxicity": "-0.416%"}
{"smiles": "CC(C)(c1ccc(Oc2ccc3c(c2)C(=O)OC3=O)cc1)c1ccc(Oc2ccc3c(c2)C(=O)OC3=O)cc1", "activity change, negative = cytotoxicity": "-15.3%"}
{"smiles": "O=S(=O)(O)CCO", "activity change, negative = cytotoxicity": "2.8%"}
{"smiles": "CCCCCCCCCCCCC1CO1", "note": "(stereo not drawn)", "activity change, negative = cytotoxicity": "-6.1%"}
{"smiles": "CCCCCCCCCCCCOC(C)=O", "activity change, negative = cytotoxicity": "2.14%"}
{"smiles": "CO[Si](CCCS)(OC)OC", "activity change, negative = cytotoxicity": "6.71%"}
{"smiles": "Cc1cccc(C(=O)O)c1[N+](=O)[O-]", "activity change, negative = cytotoxicity": "0.0095%"}
{"smiles": "CC(C)(C)NCCO", "activity change, negative = cytotoxicity": "5.76%"}
{"smiles": "CC(=O)OC(C)c1ccccc1", "note": "(stereo not drawn)", "activity change, negative = cytotoxicity": "5.84%"}
{"smiles": "O=C(O)c1ccccc1C(=O)Nc1ccc(S(=O)(=O)Nc2nccs2)cc1", "activity change, negative = cytotoxicity": "-12.2% [at 35.3 µM]"}
{"smiles": "CC1=CC[C@H](CC=O)C1(C)C", "activity change, negative = cytotoxicity": "0.193%"}
{"smiles": "CN(C)CCOCCN(C)CCO", "activity change, negative = cytotoxicity": "2.97%"}
{"smiles": "C=C[Si](C)(C)O[Si](C)(C)C=C", "activity change, negative = cytotoxicity": "-1.88%"}
{"smiles": "CCCCOC(=O)[C@@H](C)Oc1ccc(Oc2ccc(C(F)(F)F)cn2)cc1", "activity change, negative = cytotoxicity": "-0.0814%"}
{"smiles": "CC(C)SCc1ccco1", "activity change, negative = cytotoxicity": "5.54% [at 35.3 µM]"}
{"smiles": "CCCCCCCCC(=O)OCC", "activity change, negative = cytotoxicity": "10.2%"}
{"smiles": "CCN1CN(CC)CN(CC)C1", "activity change, negative = cytotoxicity": "2.11%"}
{"smiles": "CCCOC(=O)CCCCC(=O)OCCC", "activity change, negative = cytotoxicity": "2.27%"}
{"smiles": "CCCCOC(=O)C(C)OC(=O)CCC", "note": "(stereo not drawn)", "activity change, negative = cytotoxicity": "-2.16%"}
{"smiles": "CCCO", "activity change, negative = cytotoxicity": "-0.386%"}
{"smiles": "Cc1cc(O)c2c(c1)C(=O)c1cccc(O)c1C2=O", "activity change, negative = cytotoxicity": "16.3% [at 35.3 µM]"}
{"smiles": "CC(C)CCCCCCOC(=O)C1CCCCC1C(=O)OCCCCCCC(C)C", "note": "(stereo not drawn)", "activity change, negative = cytotoxicity": "3.33%"}
